Screening results from PubChem.
Most compounds without a hit are left out; they make up all but 12% or so of the library.
USP30 block: human USP30 deubiquitinase inhibition | purified USP30, Ub-rhodamine cleavage fluorescence | 5.3% of 47,000 active | inhibition, % at 25 µM | AID 1645860
USP8 block: human USP8 deubiquitinase inhibition; P40818; purified USP8, Ub-rhodamine cleavage fluorescence, 30 min; inhibition, % at 20 µM; 4.2% of 47,000 active; AID 1645853
USP10 block: inhibitors of human USP10 deubiquitinase; inhibition, % at 20 µM; purified USP10, Ub-rhodamine fluorescence, 60 min; 1.1% of 47,000 active; Q14694
UCHL1 inh: blocks human UCHL1 ubiquitin-rhodamine cleavage; P09936; purified UCHL1, Ub-rhodamine cleavage fluorescence; inhibition, % at 20 µM; 0.2% of 47,000 active; AID 1645859
USP7 inh: blocks human USP7 ubiquitin-rhodamine cleavage; 0.3% of 47,000 active; purified USP7, Ub-rhodamine cleavage fluorescence; inhibition, % at 20 µM; Q93009
USP17 inh: inhibitors of human USP17 deubiquitinase. A8MUK1. purified USP17, Ub-rhodamine cleavage fluorescence, 3 h. inhibition, % at 50 µM. 6.5% of 47,000 active. AID 1645855
A number is an active result. Rule as the data show it: active = inhibition above about 30%; inactive = the rest.

`Cc1nc(-c2noc(-c3ccncc3)n2)cn1CC(=O)N1CCN(c2ccc(F)cc2)CC1` gave USP30 block 62, USP8 block inactive, USP10 block inactive, UCHL1 inh inactive, USP7 inh inactive and USP17 inh inactive.
Screening CCc1ccc(-c2cc3c(=O)n(CC(=O)N4CCN(C)CC4)ncn3n2)cc1 returned USP30 block inactive, USP8 block inactive, USP10 block inactive, UCHL1 inh inactive, USP7 inh inactive and USP17 inh inactive.
`Cc1c(C(=O)NCC2CCCCC2)nnn1-c1cccc2c1CCN(C1CCOCC1)C2` gave USP30 block inactive, USP8 block 36, USP10 block inactive, UCHL1 inh inactive, USP7 inh inactive and USP17 inh inactive.
`CCOc1ccc(-n2nnnc2-c2ccccn2)cc1` gave USP30 block 31, USP8 block inactive, USP10 block inactive, UCHL1 inh inactive, USP7 inh inactive and USP17 inh inactive.
For Cc1noc(-c2cc(=O)n(CC(=O)Nc3ccc(F)cc3F)c3ccccc23)n1 the results were USP30 block inactive, USP8 block inactive, USP10 block inactive, UCHL1 inh inactive, USP7 inh inactive and USP17 inh inactive.
Screening CC(OC(=O)c1ccc2ncsc2c1)C(=O)Nc1ccc2c(c1)OCO2 (centres undefined) returned USP30 block inactive, USP8 block inactive, USP10 block inactive, UCHL1 inh inactive, USP7 inh inactive and USP17 inh inactive.
O=C1CCCC[C@]2(CN(C(=O)c3ccc(-n4cccn4)nc3)C[C@H]2c2ccc(F)cc2)N1 was read as USP30 block 32.8, USP8 block inactive, USP10 block inactive, UCHL1 inh inactive, USP7 inh inactive and USP17 inh inactive.
For Cc1cccc(CNS(=O)(=O)c2ccc(-c3cc(C(F)(F)F)on3)s2)c1 the results were USP30 block inactive, USP8 block inactive, USP10 block inactive, UCHL1 inh inactive, USP7 inh inactive and USP17 inh 43.2.
Screening Cn1c(NC(=O)c2cccs2)c(-c2ccccc2Cl)c(=O)c2ccccc21 returned USP30 block inactive, USP8 block inactive, USP10 block inactive, UCHL1 inh inactive, USP7 inh inactive and USP17 inh inactive.
`CCOc1ccc2ccccc2c1C(=O)Nc1c2c(nn1-c1cccc(C)c1C)CS(=O)C2` (centres undefined) gave USP30 block inactive, USP8 block inactive, USP10 block inactive, UCHL1 inh inactive, USP7 inh inactive and USP17 inh inactive.
For O=C(Cn1nnc2ccccc21)N1C[C@@H](O)[C@H](N2CCOCC2)C1 the results were USP30 block inactive, USP8 block inactive, USP10 block inactive, UCHL1 inh inactive, USP7 inh inactive and USP17 inh inactive.
Screening Cc1ccccc1-c1noc(-c2ccccc2OCC(=O)NCc2ccco2)n1 returned USP30 block inactive, USP8 block inactive, USP10 block inactive, UCHL1 inh inactive, USP7 inh inactive and USP17 inh inactive.
For O=C(Nc1cc(F)c2nc(N3CCOCC3)ccc2c1)C1CC1 the results were USP30 block inactive, USP8 block 58.7, USP10 block inactive, UCHL1 inh inactive, USP7 inh inactive and USP17 inh 76.3.
CC(OC(=O)c1ccc2c(=O)n3c(nc2c1)CCCCC3)C(=O)Nc1ccc2c(c1)OCO2 (centres undefined) was read as USP30 block inactive, USP8 block inactive, USP10 block inactive, UCHL1 inh inactive, USP7 inh inactive and USP17 inh inactive.
For O=C1[C@@H]2Cc3ccccc3CN2C(=O)N1c1cccc2ccccc12 the results were USP30 block 33.1, USP8 block inactive, USP10 block inactive, UCHL1 inh inactive, USP7 inh inactive and USP17 inh inactive.
For COc1ccc(C2CC(=O)N(CC(=O)Nc3ccc4c(c3)OCCO4)c3ccccc3S2)cc1OC (centres undefined) the results were USP30 block inactive, USP8 block inactive, USP10 block inactive, UCHL1 inh inactive, USP7 inh inactive and USP17 inh inactive.
`Cc1cnc(C2CN(C(=O)c3cnc4ccccc4c3)CCO2)[nH]1` (centres undefined) gave USP30 block inactive, USP8 block inactive, USP10 block inactive, UCHL1 inh inactive, USP7 inh inactive and USP17 inh inactive.
Screening CCOc1ccccc1C(=O)NCC(=O)OC(C(=O)c1c[nH]c2ccccc12)c1ccccc1 (centres undefined) returned USP30 block inactive, USP8 block inactive, USP10 block inactive, UCHL1 inh inactive, USP7 inh inactive and USP17 inh 53.5.
For CCOc1nc2cccnc2n(CC(=O)Nc2cccc(Cl)c2)c1=O the results were USP30 block inactive, USP8 block inactive, USP10 block inactive, UCHL1 inh inactive, USP7 inh inactive and USP17 inh inactive.
For COc1ccc(NS(=O)(=O)c2cc(NC(=O)CC(=O)c3ccc([N+](=O)[O-])cc3)ccc2Cl)cc1 the results were USP30 block inactive, USP8 block 58, USP10 block 58, UCHL1 inh inactive, USP7 inh inactive and USP17 inh 49.
